Structures are written as SMILES. This is one part of the list. Activity calls are given as the source filed them. Calls follow the shape of the full dose curve.

For this assay the following is noted: Ebola pseudovirus entry assay, ratio channel.
`CO[C@H]1C[C@@H]2CC[C@@H](C)[C@@](O)(O2)C(=O)C(=O)N2CCCC[C@@H]2C(=O)O[C@H]([C@@H](C)C[C@@H]2CC[C@H](O)[C@H](OC)C2)CC(=O)[C@H](C)C=C(C)[C@@H](O)[C@@H](OC)C(=O)[C@H](C)C[C@H](C)C=CC=CC=C1C`: the result was inactive.

For the compound `CO[C@]12CC[C@@]3(C[C@@H]1[C@](C)(O)C(C)(C)C)[C@@H]1Cc4ccc(O)c5c4[C@@]3(CCN1CC1CC1)[C@H]2O5`, the AC50 is 9.87 µM (active). As for `CCCCN(CCCC)CCC(O)c1cc2c(Cl)cc(Cl)cc2c2cc(C(F)(F)F)ccc12` (centres undefined), the concentration at half-maximal activity (AC50) was 13.7 µM (active). On to `CCN(CC)CCCC(C)Nc1ccnc2cc(Cl)ccc12` (centres undefined), for which the half-maximal activity concentration (AC50) was 15.3 µM (active).

Consider `CCCC(C(=O)OCCN(CC)CC)(c1ccccc1)c1ccccc1`, for which the AC50 was 4.85 µM (active). The same measure, in the same setting: to `CC[C@]1(O)C[C@@H]2CN(CCc3c([nH]c4ccccc34)[C@@](C(=O)OC)(c3cc4c(cc3OC)N(C)[C@H]3[C@@](O)(C(=O)OC)[C@H](OC(C)=O)[C@]5(CC)C=CCN6CC[C@]43[C@@H]65)C2)C1` belongs 0.137 µM (active). Same read-out and setting: to `COc1ccccc1OCCNCC(O)COc1cccc2[nH]c3ccccc3c12` (centres undefined) belongs 17.2 µM (active); to `Clc1ccc(C(Cn2ccnc2)OCc2ccsc2Cl)c(Cl)c1` (centres undefined), 13.7 µM (active); to `CN(C(=O)CN(CCO)CC(=O)N(C)C(C)(C)Cc1ccccc1)C(C)(C)Cc1ccccc1`, 6.11 µM (active).

These data come from PubChem BioAssay AID1117308 (National Center for Advancing Translational Sciences (NCATS), 2015).
